# Reference: PubChem BioAssay (NCI)
# Several values for one entry are separate records, joined by “and”; a condition that tells them apart may be missing. Equal entries are not always repeated. The panel holds about 83,000 compounds, 20% with a hit somewhere; the sample as a whole holds those more often.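 Percent growth is the endpoint: 0 to 100 indicates growth inhibition (40 means 60% inhibition), 0 means no net growth, and negative values indicate cell death.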 Activity calls are given as the source filed them. How the source made its calls: active means growth percent below 10; inactive means the rest.
# Test system: MDA-MB-468 breast
# Test: NCI-60 one-dose screen, 48 h (100 = growth as untreated, 0 = no growth, -100 = all killed)
# Conditions: 10 µM unless noted
row,SMILES,growth
1,CC(=O)c1cc(Cl)ccc1O,97.5% (inactive)
2,N[C@@H](CC/[N+]([O-])=N/O)C(=O)O,97.4% (inactive)
3,CCc1n(Cc2ccc3ccccc3c2)c2ccccc2[n+]1Cc1ccc2ccccc2c1,5.98% (active)
4,CCNC(=O)N1CCc2cc(OC)c(OCCc3ccc(OC)nc3)cc2C1c1ccc(OC)cc1C (stereo not given),26.7% (inactive)
5,Cc1ccc(/C=C/C(=O)c2ccc(F)cc2)s1,42.2% (inactive)
6,COc1cc(OC)c(NC(=O)C(Sc2nc(C)cc(C)c2C#N)c2ccccc2)cc1Cl (stereo not given),93.6% (inactive)
7,Cc1csc(/N=C(N)/N=C(\N)c2cccnc2)n1,91.9% (inactive)
8,Cc1cc(O)c2c(c1)C(=O)c1cc(O)cc(O)c1C2=O,73.2% (inactive)
9,O=C1c2c(c3c4cc(F)ccc4oc3c3[nH]c4ccccc4c23)C(=O)N1O,-5.83% (active)
10,COc1nc2c(cc1S(=O)(=O)c1ccccc1)CCc1c-2cnn1-c1ccc(Cl)cc1,87.6% (inactive)
11,O=C(CCC(C(=O)c1ccccc1)c1ccccc1)c1ccccc1 (stereo not given),35.9% (inactive)
12,Cc1ccc(C2=NNC(c3sc(Cl)nc3Cl)C2)cc1 (stereo not given),93.5% (inactive)
13,Cc1[nH]c(C(=O)Nc2ccccc2OCc2cccc(C(=O)NCCN)c2)cc1Cl,34.3% (inactive)
14,CCN1C(=O)N(CC)C2SC(N/N=C/c3ccc(OC)cc3)=NC21 (stereo not given),32.2% (inactive)
15,COc1ccc(Cn2c(Br)c3c(c2Br)-c2nc(N)sc2CC3)cc1,-5.61% (active)
16,O=C(CCn1cc[n+](CC(=O)c2ccc(-c3ccccc3)cc2)c1)Nc1cccc2cccnc12,-16.8% (active)
17,Cc1ccc(-c2cc3nc(C(Cl)Cl)nc(C)n3n2)cc1,110% (inactive)
18,O=C1C[C@H](c2ccccc2)[C@H](c2ccccc2)C1,99.2% (inactive)
19,CN1CCN(Cc2ccc(NC(=O)c3cncc(C#Cc4cnc5ccc(NC6CCOCC6)nn45)c3)cc2C(F)(F)F)CC1,-88.5% (active)
20,CC1=C2C(=C[C@@](C)(CO)[C@@H]2OC(=O)N(C)CCN(C)C(=O)OC(C)(C)C)C(=O)[C@](C)(O)C12CC2,-10.1% (active)

row,SMILES,growth
1,COc1ccc2c(c1)C(=O)CC(c1ccccc1OC)O2 (stereo not given),92.2% (inactive)
2,O=C(/C=C/c1ccc([N+](=O)[O-])o1)NNC(=O)c1cc2ccccc2cc1O,6.09% (active)
3,Cn1c(=O)[nH]c(=O)c2nc3c(nc21)-c1ccccc1C3=O,82.8% (inactive)
4,CCOC(=O)c1ccc2c(c1)[n+](=O)c(C(=O)c1ccc3ccccc3c1)c(C(F)(F)F)n2[O-],-92.6% (active)
5,COc1c(B(O)O)cccc1-c1nc2ccc3[nH]ncc3c2c2c1CCC2,60% (inactive)
6,CC(C)(C)OC(=O)N1CCCN(CCNc2nccc(-c3c(-c4cccc(O)c4)nc4sccn34)n2)S1(=O)=O,97.3% (inactive)
7,Clc1ccc([C@@H]2C[C@@H]3Cc4cc(Br)c5ccccc5c4N2O3)c(Cl)c1,59.2% (inactive)
8,Cc1ccc(C(=O)NN2C(=O)CSC2c2ccc(Cl)cc2)cn1 (stereo not given),110% (inactive)
9,COc1cccc(-c2nn(-c3ccccc3)cc2-c2ccnc(NCCNC(=O)Nc3cccc(C(F)(F)F)c3)c2)c1,15.5% (inactive)
10,C=C1C(=O)O[C@H]2[C@H]1CC/C(Cn1cc(-c3ccccc3C(F)(F)F)nn1)=C\CC[C@@]1(C)O[C@@H]21,-56.1% (active)
11,Clc1ccc(N2N=C(c3cccc(Nc4ccncc4)c3)CC2c2ccc(Br)cc2)cc1 (stereo not given),-27.1% (active)
12,O=C1OC(=O)C2C1CC=CC2c1ccccc1 (stereo not given),93.3% (inactive)
13,CCOc1ccc(NC(=O)CSc2oc(-c3ccccc3)nc2S(=O)(=O)c2ccc(C)cc2)cc1,53% (inactive)
14,O=C(O)CCCCNC(=O)c1ccccc1,97.7% (inactive)
15,CC(C)OC1=C(Cl)C(=O)c2ccccc2C1=O,69.1% (inactive)
16,CCCCn1c(Cc2ccc(OC)cc2)nc2cc(OC)c(OC)cc2c1=O,46.7% (inactive)
17,CCCCCCCC/C=C\CCCCCCCCOc1ccccc1CC(=O)NCC[N+]1(C)CCCCC1,-9.98% (active)
18,O=C(CN1CCN(c2cc(=O)n(-c3ccccc3)c3ccccc23)CC1)Nc1ccc([N+](=O)[O-])cc1,62.1% (inactive)
19,CCOc1ccc(Nc2c3ccccc3nc3ccccc23)cc1,102% (inactive) and -9.77% (active)
20,CSc1nc(-c2cccs2)c2c(N)[nH]nc2n1,117% (inactive)
